ERK AVP block = blocks ERK signaling stimulated by vasopressin. HEK293-V1b, vasopressin-stimulated pERK AlphaScreen. Potency, µM (titrated, usually from 57.5 µM), without a hit: at the highest dose activity, negative = inhibition, most hits filed as inhibitors. 0.99% of 72,000 active. AID 995; further: on the % scale 0 is the no-effect control and ±100 the full control effect; nearly all actives have a fitted effect of over 55% in size
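V1b-HEK293 cells; cpd 30 min 37C; 25 nM vasopressin 5 min; lyse 10 min; AlphaScreen beads 5 hr RT. Normalized to DMSO basal and 25 nM vasopressin; AC50 by Hill fit.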
15-hLO inh = blocks human 15-lipoxygenase activity. P16050. Potency, µM (titrated, usually from 57.1 µM), inactives show top-dose activity change, negative = inhibition, actives largely listed as inhibitors. purified 15hLO-1, xylenol orange hydroperoxide absorbance. 1.4% of 74,000 active. AID 887; further: on the % scale 0 is the no-effect control and ±100 the full control effect; nearly all actives have a fitted effect of over 55% in size
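Readout: Fe(III)-xylenol orange absorbance, 573-to-405 nm ratio as reaction progress. Enzyme 40 nM purified human 15hLO-1, substrate 50 uM arachidonic acid, 6 min RT after 15 min compound preincubation; Hepes pH 7.5 buffer with Triton X-100.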
TSHR agonist = TSH receptor (human) agonism; P16473; HEK293-CNG-TSHR cells (CNG channel as cAMP sensor), membrane potential dye, cAMP; Potency, µM (top dose mostly 57.1 µM), for the others: at the top dose activation, usual class: activators; 0.48% of 73,000 active; AID 926; active means well fitted activation curve with a large enough effect in the main read-out, with a control signal flat, not every such curve was filed as active; inconclusive means small, poorly fitted or top-dose-only effect, or a change in a side signal; inactive means no such curve, though single readings can be large or run the other way; % of control where 0% means no effect;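 further: the control signal comes from parental cells without the receptor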
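HEK 293 cells stably expressing TSHR and a modified CNG channel, with CNG-only parental cells as counterscreen, were preloaded 60 min at room temperature with membrane potential dye containing 100 uM RO 20-1724. Compound exposure was 30 min, and depolarization was read as fluorescence at 590 nm.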
Casp7 inh = blocks human caspase-7 allosterically or competitively | P55210 | recombinant caspase-7, Ac-DEVD-AFC fluorescence rate | Potency, µM (titrated, usually from 57.5 µM), inactives show at the highest dose activity change, negative = inhibition, hits mostly inhibitors | 0.02% of 75,000 active | AID 889; active means well fitted inhibition curve with a large enough effect in the main read-out, with a control signal flat, not every such curve was filed as active; inconclusive means small, poorly fitted or top-dose-only effect, or a change in a side signal; further: % of control where 0% means no effect
Target sequence (P55210 24-198 limits assumed): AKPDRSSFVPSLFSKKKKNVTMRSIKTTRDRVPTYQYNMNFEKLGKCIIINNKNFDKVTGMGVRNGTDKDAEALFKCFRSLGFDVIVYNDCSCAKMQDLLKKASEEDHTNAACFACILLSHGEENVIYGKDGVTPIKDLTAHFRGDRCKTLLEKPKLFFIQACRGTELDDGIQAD
Target sequence (P55210 207-303 limits assumed): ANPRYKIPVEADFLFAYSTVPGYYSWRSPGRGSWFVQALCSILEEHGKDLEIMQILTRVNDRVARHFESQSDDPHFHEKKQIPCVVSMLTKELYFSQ
HEK293 cAMP cs = raises cAMP in parental HEK293 cells, TSHR agonist counter-screen | 2.5% of 73,000 active | Potency, µM (highest dose often 57.1 µM), without a hit: top-dose activation, most hits filed as activators | AID 938 | parental HEK293 CNG cAMP sensor, membrane potential fluorescence; further: % of control where 0% means no effect; nearly all actives have a fitted effect of over 55% in size
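Parental HEK 293 cells stably expressing a modified CNG channel (no TSHR) report cAMP rise as membrane depolarization. Membrane potential dye with 100 uM RO 20-1724 was loaded for 60 min at room temperature, then compound added for 30 min; fluorescence read at 590 nm.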
Caspase-1 inhib = allosteric or competitive inhibitors of human caspase-1; Potency, µM (series often up to 57.5 µM), for the others: at the highest dose activity change, negative = inhibition, hits mostly inhibitors; 0.03% of 75,000 active; P29466; Caspase-1 enzyme, Ac-WEHD-AFC fluorogenic rate; AID 900;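 further: plate controls were vehicle for no effect and no substrate for full effect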
Target sequence (P29466 120-297 limits assumed): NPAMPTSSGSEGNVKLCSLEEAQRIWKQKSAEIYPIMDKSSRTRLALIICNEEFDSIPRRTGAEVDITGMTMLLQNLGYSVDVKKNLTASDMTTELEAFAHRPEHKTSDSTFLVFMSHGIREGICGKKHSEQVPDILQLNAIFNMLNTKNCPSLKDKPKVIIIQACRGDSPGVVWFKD
Target sequence (P29466 317-404 limits assumed): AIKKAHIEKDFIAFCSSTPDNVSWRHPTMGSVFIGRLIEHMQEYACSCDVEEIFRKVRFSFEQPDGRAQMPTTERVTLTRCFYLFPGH
* marks the source's active call; other numbers are inactive results; ? = inconclusive; . = no result shown; [ ] = remark or other dose. In the library only some 4.8% were active in any assay of this set; here they are far more common. Unless noted, the call rests on the fitted dose curve; in most records, active means well fitted curve in the direction sought with a large enough effect; inconclusive means small, poorly fitted or top-dose-only effect, or another doubt; inactive means no such curve, though single readings can be large; an effect the other way counts as inactive or inconclusive. Potency means the concentration at half of the fitted maximal effect.

SMILES | ERK AVP block | 15-hLO inh | TSHR agonist | Casp7 inh | HEK293 cAMP cs | Caspase-1 inhib
CN(C)c1nc(N)nc(CSc2nc3cc(Cl)ccc3o2)n1 | -17.7% | 4.4% | 16.5% | -0.2% | 13.3% | -0.3%
CCC1=C(OC(=O)N(CC)CC)N2C(=O)OC(=NCCOC)[C@]2(Cc2ccccc2)[C@H]2C1=CC[C@H]1C(=O)N(C)C(=O)[C@H]12 | -0.4% | . | . | -2.2% | . | 1.0%
FC(F)(F)c1ccccc1-c1ccc2ncnc(NCc3cccnc3)c2c1 | -22.9% | 6.8% | ? | -3.2% | ? | -2.9%
COc1ccc(C#CC2C=CC(Oc3cc(C)cc(C)c3)C(CO)O2)cc1 (stereo not given) | 8.5%[11.5 µM] | -2.2%[11.4 µM] | 10.8%[11.4 µM] | -1.0%[11.5 µM] | 12.7%[11.4 µM] | -1.7%[11.5 µM]
c1ncc(-c2ccoc2)c(NC2CC2)n1 | -1.2% | ? | ? | -18.2% | 3.98µM* | -7.5%
COc1cccc(-n2nnc3c(=O)n(Cc4ccccc4F)cnc32)c1 | -22.2% | -10.3% | ? | -2.5% | 25.1µM* | -2.8%
O=C(Cn1cc2c(n1)CCCC2)N1CCCc2ccccc21 | -14.8% | 25.1µM* | 28.5% | 1.3% | 6.6% | -6.0%
CCCc1noc2c1/C(=N\O)CC(CC(C)SCC)C2 (stereo not given) | . | ? | 25.1µM* | -3.4% | 15.7% | 0.1%
CCCn1c(=O)c2ccccc2n2c(SCN3C(=O)c4ccccc4C3=O)nnc12 | -8.8% | 0.9% | 2.3% | -0.5% | 15.2% | 0.6%
CC(=O)Nc1cccc(NC(=O)CSc2ncc(-c3ccc(Cl)cc3)n2Cc2ccco2)c1 | 14.4% | ? | ? | -5.6% | 25.1µM* | -3.4%
O=C(c1ccncc1)N1CCC2(CCN(Cc3ccccc3)CC2)CC1 | -1.3% | 4.7% | ? | -1.2% | ? | -0.8%
O=C(O)CCSc1nc2ccc(Br)cc2[nH]1 | 27.1% | 2.4% | -0.6% | 0.6% | 7.2% | -0.3%
CCC1=C2CC[C@H]3C(=O)N(c4ccccc4)C(=O)[C@H]3[C@H]2[C@@]2(Cc3ccccc3)C(=NCc3ccccc3)OC(=O)N2C1=O | -12.9% | . | . | -4.1% | . | -3.7%
COc1ccc(CN(C(=O)CN2C(=O)C(C)Oc3ccccc32)C2CCCC2)c(OC)c1 (stereo not given) | -17.7% | -8.9% | ? | 0.3% | 25.1µM* | 3.1%
CC(C)=CCC/C(C)=C/C=O | -23.8% | -14.7% | -2.2% | -0.5% | 22.2% | 0.4%
O=C(CSCc1cccc(F)c1)N1CCN(c2ccccc2)CC1 | -0.8% | -4.7% | ? | -1.6% | 31.6µM* | 1.1%
Cc1ccccc1C(=O)N1CCN(c2ccc(NC(=O)c3ccco3)cc2Cl)CC1 | 31.6µM* | -18.4% | -7.1% | -1.2% | -1.7% | -1.0%
CCOC(=O)c1ccccc1NC(=O)c1ccccc1SC | -6.1% | -25.7% | ? | -3.3% | ? | -1.8%
COC(=O)c1ccc(Oc2nc3c(c(=O)n(C)c(=O)n3C)n2CCC(C)C)cc1 | 4.4% | 4.6% | ? | -2.4% | 15.8µM* | 2.8%
C=C[C@@]1(C)CC(=O)[C@@]2(O)[C@@]3(C)[C@@H](O)CCC(C)(C)[C@@H]3[C@H](O)[C@H](OC(C)=O)[C@@]2(C)O1 | 1.26µM* | -2.1%[25.6 µM] | ? | -1.5% | 0.0794µM* | 2.0%
CCc1ncc(CO)n1Cc1cccc2ccccc12 | 11.7%[11.5 µM] | -5.6%[11.4 µM] | 9.0%[11.4 µM] | 3.4%[11.5 µM] | 10.3%[11.4 µM] | 2.6%[11.5 µM]
CC1CC2C3CCC4=CC(=O)C=C[C@@]4(C)[C@]3(F)C(O)C[C@]2(C)[C@]1(O)C(=O)COP(=O)(O)O (stereo not given in full) | . | 3.9% | . | 0.1% | . | .
O=C(NCc1ccccc1)c1ccc(-c2ccccc2F)o1 | 15.8µM* | -17.2% | 32.0% | -0.3% | 14.0% | 0.1%
O=C1CSC(c2cn(-c3ccccc3)nc2-c2ccccc2)N1Cc1ccco1 (stereo not given) | ? | -23.2% | . | -2.0% | 18.0% | -1.5%
COc1ccc2[nH]c(=O)c(CN(C3CCCCC3)C(c3nnnn3Cc3ccco3)C(C)C)cc2c1 (stereo not given) | -17.7% | 15.8µM* | -17.3% | ? | 23.7% | ?
SMILES | ERK AVP block | 15-hLO inh | TSHR agonist | Casp7 inh | HEK293 cAMP cs | Caspase-1 inhib
Oc1ccc(Br)cc1-c1nc2cnccn2c1NC1CCCC1 | 31.6µM* | ? | . | ? | -1.9% | .
COc1ccc(CNc2cc(-c3cccnc3)ncn2)c(OC)c1 | -23.0% | 1.8% | ? | -1.8% | ? | -3.3%
Cc1noc(C)c1C(=O)N1CCC2(CCCN(Cc3nccs3)C2)CC1 | 4.8% | -0.6% | 2.5% | -1.4% | 14.2% | -1.0%
CC(=O)N1CCC2(CC1)CN(c1ccccc1)C2 | 22.3% | 5.3% | 0.4% | -3.8% | 11.3% | -5.3%
Cc1cccc(CSC2=NCCN2C(=O)c2ccc(Br)o2)c1 | 21.7% | -1.6% | ? | -6.5% | 31.6µM* | -8.8%
Nn1c(SCc2csc(-c3ccccc3)n2)nnc1-c1cccs1 | 7.0% | 1.0% | ? | -3.0% | 25.1µM* | -0.7%
c1ccc(NN(Cc2cnccn2)c2ccccc2)cc1 | 9.7%[11.5 µM] | -14.5%[11.4 µM] | 8.9%[11.4 µM] | 1.7%[11.5 µM] | 0.3%[11.4 µM] | 0.7%[11.5 µM]
CCCc1cc2c(n1Cc1cc(F)cc(F)c1)C(C)C1CN(C(=O)c3ccccc3)C(C)(C(=O)OC)C21 (stereo not given) | 1.5% | . | ? | -8.0% | ? | -7.2%
COC(=O)[C@@]1(Cc2ccccc2)[C@H]2c3cc(C(=O)N4CCCC4)n(Cc4ccc(S(C)(=O)=O)cc4)c3C[C@H]2CN1C(=O)c1ccccc1 | 25.4% | . | ? | -9.0% | 7.94µM* | -6.2%
COc1ccc(-c2nsc3c(N4CCN(C(=O)c5ccco5)CC4)ncnc23)cc1 | 23.8% | -4.6% | ? | 0.3% | ? | -0.8%
COc1cc(CNc2ccc3[nH]c(=O)[nH]c3c2)ccc1OCC(=O)NC(C)(C)C | ? | 25.1µM* | -2.0% | -22.3% | 7.5% | ?
CCOC(=O)c1c(N)sc(C(N)=O)c1C | 12.6µM* | ? | 2.1% | -1.1% | 3.2% | -1.6%
CN1CCc2nc(SCCOc3ccccc3)c(C#N)cc2C1 | 3.8% | 3.16µM* | ? | -1.3% | ? | 3.9%
Cn1c(/C(C#N)=C(\O)CN2CCN(Cc3ccccc3)CC2)nc2ccccc21 | -10.7% | 20.0% | ? | -0.1% | 31.6µM* | -1.2%
O=C(Nc1scc(-c2ccccc2)c1C(=O)O)c1ccco1 | -15.7% | -1.0% | ? | -0.2% | ? | -1.8%
c1cn(-c2ccnc(-c3ccc4c(c3)OCO4)n2)cn1 | 20µM* | 0.3% | 4.8% | -4.2% | -13.3% | 1.4%
C=CCn1c(SCc2ccc(C#N)cc2)nnc1-c1cccc(OC)c1 | -5.7% | -1.9% | ? | 1.3% | 3.16µM* | -0.7%
Cc1cc(NC(=O)CSc2nnc(COc3ccccc3)n2Cc2ccco2)no1 | -18.1% | -13.3% | -2.6% | 0.4% | -8.1% | -4.0%
COc1ccccc1N1CCN(C(c2ccc(C)cc2)c2nnnn2C(C)C)CC1 (stereo not given) | -13.8% | -1.9% | ? | -0.3% | 15.8µM* | -3.5%
